Source: PubChem BioAssay
AMA1 RON2 block: AMA1-RON2 (P. falciparum) interaction inhibition. AlphaScreen AMA1-biotinylated RON2 peptide binding. Potency, µM (top dose mostly 58.2 µM), inactives show at the top dose activity change, negative = inhibition, usual class: inhibitors. 360,000 tested, 0.2% active;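 also: 0% = vehicle wells and -100% = peptide control; nearly all actives have a fitted effect of over 45% in size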
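AMA1 (3D7) with his tag at 25 nM final met compounds first, then biotinylated RON2 peptide at 25 nM; detection used donor plus acceptor beads, 10 µg/mL apiece, read by AlphaScreen after 30 min at room temperature.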
Pf growth 48h: inhibits P. falciparum growth in the first generation, 48 h; P. falciparum luciferase growth in erythrocytes, 48 h; Potency, µM (top dose mostly 28.7 µM), for the others: top-dose activity change, negative = inhibition, hits mostly inhibitors; AID 504832; 310,000 tested, 5.9% active
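A one-generation exposure of luciferase-tagged malaria parasites in RPMI 1640/Albumax erythrocyte culture, 37 C and 5% CO2. Inhibition is inferred from decreased luminescence after adding detection reagent.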
Pf growth 96h: P. falciparum growth inhibition at 96 hour, primary screen for plastid delayed-death inhibitors; P. falciparum luciferase reporter growth, 96 h; 320,000 tested, 6.9% active; Potency, µM (doses to about 28.7 µM), without a hit: top-dose activity change, negative = inhibition, most hits filed as inhibitors; AID 504834
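96 h incubation, 37 C, 5% CO2, of luciferase-reporter P. falciparum-infected RBCs (2% hematocrit, 0.05% parasitemia final) with test compounds; endpoint luminescence.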
HCV inhibitor: HCV inhibition | 340,000 tested, 3.4% active | Potency, µM (series often up to 41.8 µM), without a hit: at the top dose activity change, negative = inhibition, actives largely listed as inhibitors | Huh7.5.1 HCVcc-Cre infection, luciferase reporter, 44 h
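Reporter virus HCVcc-Cre (~0.5 moi) infects cells exposed to compound; seeding density 1,000 cells/well with 4 h settling beforehand. Luminescence, 15 sec read, taken 44 h post-infection following a 15 min RT substrate incubation.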
Starred values were filed as active, the others as inactive; [ ] = remark or other dose. This is a sample that favours compounds with a hit; in the whole collection about 11% have one here. Calls follow the shape of the dose curve; as a rule, active = well fitted curve in the direction sought with a large enough effect; inconclusive = small, poorly fitted or top-dose-only effect, or another doubt; inactive = no such curve, though single readings can be large; an effect the other way counts as inactive or inconclusive. Unless noted, % is scaled to controls: 0 for no effect and ±100 for the full control effect; potency is read from the fitted curve at half-maximal effect.

`CC1CCCN(C(=O)c2ccc(S(=O)(=O)N3CCC(c4nc5ccccc5s4)CC3)cc2)C1` (centres undefined) gave AMA1 RON2 block 4% and HCV inhibitor 10µM*.
`COc1ccc(N(CC(=O)NCCC2=CCCCC2)S(=O)(=O)c2ccccc2F)cc1` gave AMA1 RON2 block 1%, Pf growth 48h inconclusive, Pf growth 96h 10µM* and HCV inhibitor inconclusive.
Screening c1coc(-c2nc(-c3ccco3)c(-c3ccco3)nc2-c2ccco2)c1 returned AMA1 RON2 block 9.5µM*, Pf growth 48h -20%, Pf growth 96h 103% and HCV inhibitor -1%.
CCCn1c2ccccc2c2nnc(SCCN3CCOCC3)nc21 was read as AMA1 RON2 block 6%, Pf growth 48h inconclusive, Pf growth 96h 0% and HCV inhibitor inconclusive.
Screening O=C(O)Cn1c(SCCOc2ccccc2)nc2ccccc21 returned AMA1 RON2 block -2%, Pf growth 48h 13%, Pf growth 96h 8.3µM* and HCV inhibitor 3%.
Screening CCc1ccc(Nc2n[n+](-c3ccccc3)c(-c3ccc(OCc4ccccc4)cc3)s2)cc1 returned AMA1 RON2 block 0%, Pf growth 48h inconclusive, Pf growth 96h 2.9µM* and HCV inhibitor inconclusive.
`CCOc1ccc(OCC)c(NC(=O)C2CCCN(c3nc(C)cc(C)n3)C2)c1` (centres undefined) gave AMA1 RON2 block -16%, Pf growth 48h inconclusive, Pf growth 96h -25% and HCV inhibitor inconclusive.
Screening COc1ccc(C(C(=O)NC(C)(C)C)N(C(=O)CCC(=O)Nc2cc(C)on2)c2c(C)cccc2C)cc1 (centres undefined) returned AMA1 RON2 block -19%, Pf growth 48h inconclusive, Pf growth 96h 4% and HCV inhibitor inconclusive.
For CCCCC(=O)N1C/C=C\C(c2ccc(OC)cc2)N(Cc2ccc(F)cc2)C(=O)[C@H]1Cc1ccccc1 (some centres undefined) the results were AMA1 RON2 block 0%, Pf growth 48h 12µM*, Pf growth 96h 10µM* and HCV inhibitor inconclusive.
Screening COc1ccc(CN(C)c2ncnc3sccc23)c(OC)c1OC returned AMA1 RON2 block 2%, Pf growth 48h 13µM*, Pf growth 96h inconclusive and HCV inhibitor 11µM*.
Screening Cc1ccc(CSCCNC(=O)c2ccc(N(C)S(=O)(=O)c3ccccc3)cc2)cc1 returned AMA1 RON2 block -3%, Pf growth 48h 6%, Pf growth 96h 77% and HCV inhibitor 11µM*.
Screening C=CCc1cc(Cl)ccc1OCCCNC(C)C returned AMA1 RON2 block -4%, Pf growth 48h inconclusive, Pf growth 96h 23% and HCV inhibitor inconclusive.
For COc1cccc(-c2nnc(SCC(=O)N3CCOCC3)o2)c1 the results were AMA1 RON2 block -1%, Pf growth 48h 47%, Pf growth 96h 12µM* and HCV inhibitor -6%.
Screening COC(=O)c1ccc(Cl)c(NC(=O)NC23CC4CC(CC(C4)C2)C3)c1 returned AMA1 RON2 block -12%, Pf growth 96h 0.66µM* and HCV inhibitor inconclusive.
Screening COc1ccc(NC(=O)Cn2nnc(-c3ccccc3NS(=O)(=O)c3ccc(OC)cc3)n2)cc1 returned AMA1 RON2 block 5%, Pf growth 48h inconclusive, Pf growth 96h 7% and HCV inhibitor 11µM*.
C=CCOc1nc2c(c(=O)n(Cc3ccc(Cl)cc3)c(=O)n2C)n1C was read as AMA1 RON2 block -10%, Pf growth 48h inconclusive, Pf growth 96h -9% and HCV inhibitor -2%.
CCOc1ccc(C(=O)COC(=O)c2nn(CC)c(=O)c3ccccc23)cc1 was read as AMA1 RON2 block 0%, Pf growth 48h inconclusive, Pf growth 96h 6% and HCV inhibitor 18%.
For Cc1cnc(C(=O)OCC(=O)NC(C)CCc2ccccc2)cn1 (centres undefined) the results were AMA1 RON2 block 17%, Pf growth 48h 29%, Pf growth 96h 28% and HCV inhibitor 13%.
Screening O=C(Nc1ccccc1Cl)C1CCCN(S(=O)(=O)c2cccc3cccnc23)C1 (centres undefined) returned AMA1 RON2 block 16%, Pf growth 48h inconclusive, Pf growth 96h 28% and HCV inhibitor 5%.
CC1(c2nnnn2-c2ccc3c(c2)OCCO3)CCC(=O)N1CCCN1CCOCC1 (centres undefined) was read as AMA1 RON2 block -1%.
Screening Cc1ccc(NC(=O)CN(C)S(=O)(=O)c2cccs2)c(Br)c1 returned AMA1 RON2 block 4%, Pf growth 48h 52%, Pf growth 96h -10% and HCV inhibitor -17%.
Screening COCc1cc(=O)[nH]c(-c2ccccc2)n1 returned AMA1 RON2 block -1%, Pf growth 48h -17%, Pf growth 96h -48%[5.75 µM] and HCV inhibitor 6%.
For CN(C(=O)c1ccc(Cl)c([N+](=O)[O-])c1)C1(C)CCS(=O)(=O)C1 (centres undefined) the results were AMA1 RON2 block -1%, Pf growth 48h 5%, Pf growth 96h 6% and HCV inhibitor inconclusive.
Screening CSc1cccc(NC(=O)C2CCCN(S(=O)(=O)c3ccc(F)cc3)C2)c1 (centres undefined) returned AMA1 RON2 block -13%, Pf growth 48h inconclusive, Pf growth 96h -95% and HCV inhibitor inconclusive.
`CCc1cccc(C)c1NC(=O)CN1CCN(S(=O)(=O)c2ccc(C(C)(C)C)cc2)CC1` gave AMA1 RON2 block -1%, Pf growth 48h 1.7µM*, Pf growth 96h 0.93µM* and HCV inhibitor 2µM*.
For O=C(Cc1ccc(F)cc1)OCN1C(=O)c2ccccc2C1=O the results were AMA1 RON2 block -8%, Pf growth 48h inconclusive, Pf growth 96h 15µM* and HCV inhibitor 9%.
`COC(=O)c1ccc(NC(=O)C[n+]2ccccc2)cc1` gave AMA1 RON2 block 0%, Pf growth 48h -5%, Pf growth 96h 13µM* and HCV inhibitor 10%.
`COc1ccc2nc(C)cc(SCC(=O)N/N=C/c3cccc4ccccc34)c2c1` gave AMA1 RON2 block -12%, Pf growth 48h inconclusive, Pf growth 96h inconclusive and HCV inhibitor 10µM*.
`CC[C@H]1OC(=O)[C@H](C)[C@@H](O[C@H]2C[C@@](C)(OC)[C@@H](O)[C@H](C)O2)[C@H](C)[C@@H](O[C@@H]2O[C@H](C)C[C@H](N(C)C)[C@H]2O)[C@](C)(O)C[C@@H](C)CN(C)[C@H](C)[C@@H](O)[C@]1(C)O` gave AMA1 RON2 block 0%, Pf growth 48h 13µM*, Pf growth 96h 0.13µM* and HCV inhibitor inconclusive.
`Cc1ccc(C(=O)CNc2nc3c(c(=O)[nH]c(=O)n3C)n2Cc2ccccc2)cc1` gave AMA1 RON2 block -1%, Pf growth 48h 13µM*, Pf growth 96h 9.3µM* and HCV inhibitor 9%.
`CC1CCCC(=NNC(=O)C2COc3ccccc3O2)C1` (centres undefined) gave AMA1 RON2 block -12% and HCV inhibitor inconclusive.
